Source: PubChem (several laboratories)
A selection: hits, their analogues and other compounds. The true share with any hit is near 32%.
PostGolgi ctrl = yeast control strain growth, post-Golgi counter-screen; 5% of 98,000 active; AID 738; efflux-deficient yeast background strain, growth absorbance A615, 16 h; inhibition, % at 10 µM
CYP2C19 inhib = blocks human cytochrome P450 2C19. AID 778. 21% of 96,000 active. P33261. inhibition, % at 5 µM. CYP2C19 Supersomes, luciferin-H EGE luminescence, 30 min;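 active means CYP2C19 inhibition above a set limit at 5 µM in the primary screen, cut at about 50% in these data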;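 further: plate controls were negative control wells for no effect and 2.5 mM tranylcypromine positive control for full effect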
PostGolgi yeast = growth inhibition of a yeast mutant, post-Golgi transport screen; post-Golgi transport phenotypic cell assay; inhibition, % at 10 µM; AID 739; 0.9% of 98,000 active;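 further: yeast cells grown in 1536-well plates; yeast grown about 18 h at 30C before absorbance read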
CYP2C9 activ = CYP2C9 (human) activation; P11712; recombinant CYP2C9, luciferin-H conversion, luminescence; hits give high values; factor 1 = untreated enzyme, 0 = blocked; activation factor at 5 µM; 1.4% of 96,000 active; AID 1024;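 active means activation factor of 2 or more for CYP2C9 at a 5 µM dose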;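 further: 0 = sulfaphenazole-blocked wells and 1 = vehicle-only wells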
Target sequence (P11712 whole entry, looked up): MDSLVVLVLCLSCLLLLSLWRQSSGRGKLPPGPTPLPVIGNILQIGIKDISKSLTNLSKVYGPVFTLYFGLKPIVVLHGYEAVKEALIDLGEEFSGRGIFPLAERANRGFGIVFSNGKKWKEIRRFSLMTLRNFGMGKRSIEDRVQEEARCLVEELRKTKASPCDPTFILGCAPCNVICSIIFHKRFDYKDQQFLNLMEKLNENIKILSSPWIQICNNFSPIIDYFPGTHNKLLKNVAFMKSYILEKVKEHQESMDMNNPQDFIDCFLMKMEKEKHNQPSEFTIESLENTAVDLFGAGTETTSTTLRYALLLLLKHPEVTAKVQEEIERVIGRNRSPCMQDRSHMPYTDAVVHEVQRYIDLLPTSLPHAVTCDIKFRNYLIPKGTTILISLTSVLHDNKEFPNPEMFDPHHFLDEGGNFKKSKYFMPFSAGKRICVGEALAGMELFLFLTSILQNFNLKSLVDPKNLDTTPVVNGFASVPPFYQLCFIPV
CYP2C9 inh = human CYP2C9 inhibition; P11712; inhibition, % at 5 µM; 20% of 96,000 active; CYP2C9 Supersomes, luciferin-H conversion, luminescence;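 active means blocking of liver enzyme CYP2C9 beyond about 50% at 5 µM, limit read from the data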
CYP2C19 act = activators of human cytochrome P450 2C19. 96,000 tested, under 10 active. activation factor at 5 µM. recombinant CYP2C19, luciferin-H EGE luminescence; hits give high values; 0 = fully inhibited enzyme, 1 = untreated enzyme. P33261;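 active means activation factor of at least 2 at 5 µM in the primary screen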;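 further: 0 = wells with 2.5 mM tranylcypromine and 1 = vehicle-only wells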
Active calls of the source: *. Unless noted, no stated cut-off is given here; in the data, active means inhibition above about 30%; inactive means the rest.

How did CC1(C)CC(=O)C2=C(C1)N(c1ccc(F)cc1)C(N)=C(C#N)C2c1cccs1 (stereo not given) do in these assays?
PostGolgi ctrl: 7; CYP2C19 inhib: -2; PostGolgi yeast: 1; CYP2C9 activ: 0.9; CYP2C9 inh: 10; CYP2C19 act: 1

What do the screens show for `CCC(C)NC(=O)C1CCC(=O)N(c2ccc3c(c2)OCO3)C1c1ccc(OC)cc1` (stereo not given)?
PostGolgi ctrl: 28; CYP2C19 inhib: 39; PostGolgi yeast: 3; CYP2C9 activ: 0.7; CYP2C9 inh: 26; CYP2C19 act: 0.6

Results for COc1ccc(/C(O)=C2/C(=O)C(=O)N(CCCC(=O)O)C2c2ccc(OC)c(OC)c2)cc1 (stereo not given) ?
PostGolgi ctrl: -8; CYP2C19 inhib: -18; PostGolgi yeast: -1; CYP2C9 activ: 1; CYP2C9 inh: 1; CYP2C19 act: 1.2

Results for Cc1ccc(C(C(=O)NCc2ccco2)N(Cc2ccco2)C(=O)CNC(=O)c2ccco2)cc1 (stereo not given) ?
PostGolgi ctrl: 18; CYP2C19 inhib: 57*; PostGolgi yeast: 6; CYP2C9 activ: 0.6; CYP2C9 inh: 36; CYP2C19 act: 0.4

Results for N#Cc1c(NC(=O)CN2CCN(S(=O)(=O)c3ccc4c(c3)OCCO4)CC2)sc2c1CCC2 ?
PostGolgi ctrl: 0; CYP2C19 inhib: 14; PostGolgi yeast: -6; CYP2C9 activ: 0.9; CYP2C9 inh: 8; CYP2C19 act: 0.9

How did CCOC(=O)N1CCN(C(=O)C(=O)Nc2ccc3nc4n(c(=O)c3c2)CCCCC4)CC1 do in these assays?
PostGolgi ctrl: 8; CYP2C19 inhib: 28; PostGolgi yeast: 9; CYP2C9 activ: 0.5; CYP2C9 inh: 52*; CYP2C19 act: 0.7

How did O=C(NCc1cccs1)C1CCCN(S(=O)(=O)c2cnc[nH]2)C1 (stereo not given) do in these assays?
PostGolgi ctrl: -1; CYP2C19 inhib: 84*; PostGolgi yeast: 2; CYP2C9 activ: 0.5; CYP2C9 inh: 47; CYP2C19 act: 0.2

How did Cc1cc2oc(=O)cc(CN3CCN(C/C=C/c4ccccc4)CC3)c2cc1O do in these assays?
PostGolgi ctrl: 15; CYP2C19 inhib: 45; PostGolgi yeast: 0; CYP2C9 activ: 0.2; CYP2C9 inh: 84*; CYP2C19 act: 0.5

Results for O=C(Cn1nc(C(F)F)cc1C1CC1)NCCC1=CCCCC1 ?
PostGolgi ctrl: 5; CYP2C19 inhib: 68*; PostGolgi yeast: -1; CYP2C9 activ: 1; CYP2C9 inh: 0; CYP2C19 act: 0.3

How did CC(C)N=C(NC#N)SCc1ccc(F)cc1 do in these assays?
PostGolgi ctrl: 9; CYP2C19 inhib: 95*; PostGolgi yeast: 2; CYP2C9 activ: 0.4; CYP2C9 inh: 63*; CYP2C19 act: 0.1

Results for COc1cc(CN2CCC(C(=O)NC3CCCC3)CC2)ccc1O ?
PostGolgi ctrl: -1; CYP2C19 inhib: -8; PostGolgi yeast: 15; CYP2C9 activ: 1.2; CYP2C9 inh: -17; CYP2C19 act: 1.1

Results for CN1CCN(C(=O)C2(NC(=O)Nc3cccc(F)c3)CCCCC2)CC1 ?
PostGolgi ctrl: 12; CYP2C19 inhib: 47; PostGolgi yeast: -2; CYP2C9 activ: 0.7; CYP2C9 inh: 35; CYP2C19 act: 0.5

What do the screens show for `O=c1oc2ccccc2c(Nc2cccc3ccccc23)c1[N+](=O)[O-]`?
PostGolgi ctrl: 15; CYP2C19 inhib: 91*; PostGolgi yeast: -8; CYP2C9 activ: 0.4; CYP2C9 inh: 62*; CYP2C19 act: 0.1

How did O=C(N/N=C/c1cc([N+](=O)[O-])ccc1Cl)c1ccc2nc[nH]c2c1 do in these assays?
PostGolgi ctrl: 3; CYP2C19 inhib: -6; PostGolgi yeast: -2; CYP2C9 activ: 1; CYP2C9 inh: -4; CYP2C19 act: 1.1

What do the screens show for `CCN(CC)CCNC(=O)CS(=O)Cc1nc(-c2ccccc2Cl)oc1C` (stereo not given)?
PostGolgi ctrl: 16; CYP2C19 inhib: 6; PostGolgi yeast: 6; CYP2C9 activ: 0.8; CYP2C9 inh: 18; CYP2C19 act: 0.9

How did CN1CCN(C(=O)c2cc3c(n(-c4ccccc4)c2=O)CC(C)(C)CC3=O)CC1 do in these assays?
PostGolgi ctrl: 0; CYP2C19 inhib: -17; PostGolgi yeast: 0; CYP2C9 activ: 1.1; CYP2C9 inh: -9; CYP2C19 act: 1.2

Results for CCN(CC(=O)Nc1ccc2c(c1)OC(F)(F)O2)Cc1nc2ccccc2c(=O)[nH]1 ?
PostGolgi ctrl: 9; CYP2C19 inhib: 88*; PostGolgi yeast: -7; CYP2C9 activ: 0.1; CYP2C9 inh: 92*; CYP2C19 act: 0.1

How did Cc1nn(Cc2ccc([N+](=O)[O-])cc2)c(=O)n1-c1c(F)cccc1F do in these assays?
PostGolgi ctrl: 16; CYP2C19 inhib: 59*; PostGolgi yeast: -3; CYP2C9 activ: 1; CYP2C9 inh: 5; CYP2C19 act: 0.4
